Results reported in PubChem BioAssay (EPA / NIEHS).
Records with an inconclusive call do not appear. The source made the active and inactive calls. Rule for the calls, unless noted: active = hit-call score of the fitted dose curve at least 0.9, where 1 is the maximum; inconclusive = response in the unintended direction; inactive = score below 0.9.

Key:
[1] = target: PGR (gene 5241) (UniProt P06401); test: TOX21_PR_BLA_Followup_Agonist_ratio: Tox21 HEK293 Progesterone Receptor (PR) Agonism Beta-lactamase Follow-Up Assay, Ratio (AID 2283933)
Chain of PGR (gene 5241) (P06401 whole entry, looked up): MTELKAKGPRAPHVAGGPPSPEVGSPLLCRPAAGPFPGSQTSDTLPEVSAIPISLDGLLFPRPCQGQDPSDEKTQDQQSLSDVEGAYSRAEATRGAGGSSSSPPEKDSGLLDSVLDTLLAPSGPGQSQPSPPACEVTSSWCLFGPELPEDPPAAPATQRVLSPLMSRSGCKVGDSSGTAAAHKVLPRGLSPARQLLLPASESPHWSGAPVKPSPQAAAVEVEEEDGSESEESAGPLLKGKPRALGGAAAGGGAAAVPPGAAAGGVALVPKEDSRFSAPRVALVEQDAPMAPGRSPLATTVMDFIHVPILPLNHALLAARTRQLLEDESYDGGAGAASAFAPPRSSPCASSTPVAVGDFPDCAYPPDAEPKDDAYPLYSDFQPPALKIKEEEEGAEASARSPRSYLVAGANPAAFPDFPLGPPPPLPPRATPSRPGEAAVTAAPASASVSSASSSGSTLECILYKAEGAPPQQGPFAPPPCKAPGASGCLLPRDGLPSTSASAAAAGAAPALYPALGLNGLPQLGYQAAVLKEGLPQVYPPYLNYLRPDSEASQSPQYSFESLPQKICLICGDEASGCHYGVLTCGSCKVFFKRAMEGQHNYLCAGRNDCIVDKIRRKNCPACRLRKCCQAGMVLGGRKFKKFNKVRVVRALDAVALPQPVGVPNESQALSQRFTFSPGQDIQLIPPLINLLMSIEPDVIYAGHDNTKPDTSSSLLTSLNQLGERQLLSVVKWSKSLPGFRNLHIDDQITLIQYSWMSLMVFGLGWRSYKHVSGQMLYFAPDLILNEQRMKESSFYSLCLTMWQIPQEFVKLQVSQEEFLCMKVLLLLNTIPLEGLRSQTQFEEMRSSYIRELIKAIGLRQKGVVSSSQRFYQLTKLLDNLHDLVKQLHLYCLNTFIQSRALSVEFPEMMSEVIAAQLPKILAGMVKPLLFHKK
Outline: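 Cells were seeded and held 6 hr before compound addition, exposed for 16 hr at 37C, then given FRET substrate for 2 hr at room temperature. Agonism was scored from the blue/green substrate cleavage ratio against DMSO controls.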

[2] = target: PGR (gene 5241) (UniProt P06401); test: TOX21_PR_BLA_Followup_Antagonist_ratio: Tox21 HEK293 Progesterone Receptor (PR) Antagonism Beta-lactamase Follow-Up Assay, Ratio (AID 2283934);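 note: PR-UAS-bla HEK293T cells stimulated with 1 nM R5020 agonist for 16 hr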
Outline: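 Cells are plated, rested 6 hr, then dosed with test compound in DMSO and challenged with 1 nM promegestone. After 16 hr incubation, substrate loading for 2 h at room temperature precedes fluorescence reading; viability is measured in the same wells.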

[3] = TOX21_PR_BLA_Followup_Agonist_viability: Viability Assessment in the Tox21 HEK293 Progesterone Receptor (PR) Agonism Beta-lactamase Follow-Up Assay (AID 2283935);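 note: signal loss means lower viability so actives are cytotoxic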
Outline: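 Cells were plated in medium with 2% charcoal-stripped FBS and rested 6 hr. Compounds in DMSO were then added for 16 hr at 37C, followed by the FRET substrate step and CellTiter-Glo luminescence after 30 min.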

[4] = TOX21_PR_BLA_Followup_Antagonist_viability: Viability Assessment in the Tox21 HEK293 Progesterone Receptor (PR) Antagonism Beta-lactamase Follow-Up Assay (AID 2283936);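 note: cells exposed to compound with R5020 agonist for 16 h; hits lower the luminescence signal meaning cytotoxicity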
Outline: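 PR-UAS-bla HEK293T cells in medium with 2% charcoal-stripped FBS were treated with compounds plus R5020 for 16 hr at 37C. After the beta-lactamase read, CellTiter-Glo was added to the same wells and luminescence read after 30 min at room temperature.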

[5] = target: PGR (gene 5241) (UniProt P06401); test: TOX21_PR_LUC_Followup_Agonist: Tox21 HEK293 Progesterone Receptor (PR) Agonism Luciferase Follow-Up Assay (AID 2283937; active = hit-call score of the fitted dose curve at least 0.9, where 1 is the maximum; inactive = score below 0.9)
Outline: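 Seed HEK293-PR-A-luc cells, wait 5 h, add compounds in DMSO, incubate 16 h at 37C, add ONE-Glo, read luminescence after 30 min. Activity is increase over DMSO controls; run with a viability counter-screen.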

[6] = target: PGR (gene 5241) (UniProt P06401); test: TOX21_PR_LUC_Followup_Antagonist: Tox21 HEK293 Progesterone Receptor (PR) Antagonism Luciferase Follow-Up Assay (AID 2283938);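 note: curve fitted upward as signal gain over DMSO baseline despite antagonist label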
Outline: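 HEK293-PR-A-luc cells were precultured 5 days in medium with 10% charcoal-stripped FBS, seeded 3,000/well, then exposed to compounds in DMSO for 16 h at 37C. Luciferase was read by ONE-Glo luminescence after 30 min at room temperature.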

[7] = TOX21_PR_LUC_Followup_Antagonist_viability: Viability Assessment in the Tox21 HEK293 Progesterone Receptor (PR) Antagonism Luciferase Follow-Up Assay (AID 2283940)
Outline: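 HEK293-PR-A-luc, 3,000 cells/well; 5 h at 37C/0% CO2; compound pin transfer; 16 h incubation; CellTiter-Glo ATP luminescence, signal loss = cytotoxicity.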

[8] = TOX21_PR_LUC_Followup_Agonist_viability: Viability Assessment in the Tox21 HEK293 Progesterone Receptor (PR) Agonism Luciferase Follow-Up Assay (AID 2283941);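 note: loss of signal means cytotoxicity so actives lower viability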
Outline: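 Multiplexed viability endpoint of the PR agonist luciferase follow-up: HEK293-PR-A-luc cells treated 16 h at 37C, with viability scored as decrease in CellTiter-Glo ATP signal.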

[9] = target: T1, Thyroid hormone receptor alpha (Rattus norvegicus) + Thyroid hormone receptor beta (Rattus norvegicus) (UniProt P18113+P63059); test: TOX21_TR_LUC_GH3_Agonist_Followup: Tox21 GH3 Thyroid Hormone Receptor Agonism Luciferase Follow-Up Assay (AID 2283939)
T1 sequence (P63059 whole entry, looked up): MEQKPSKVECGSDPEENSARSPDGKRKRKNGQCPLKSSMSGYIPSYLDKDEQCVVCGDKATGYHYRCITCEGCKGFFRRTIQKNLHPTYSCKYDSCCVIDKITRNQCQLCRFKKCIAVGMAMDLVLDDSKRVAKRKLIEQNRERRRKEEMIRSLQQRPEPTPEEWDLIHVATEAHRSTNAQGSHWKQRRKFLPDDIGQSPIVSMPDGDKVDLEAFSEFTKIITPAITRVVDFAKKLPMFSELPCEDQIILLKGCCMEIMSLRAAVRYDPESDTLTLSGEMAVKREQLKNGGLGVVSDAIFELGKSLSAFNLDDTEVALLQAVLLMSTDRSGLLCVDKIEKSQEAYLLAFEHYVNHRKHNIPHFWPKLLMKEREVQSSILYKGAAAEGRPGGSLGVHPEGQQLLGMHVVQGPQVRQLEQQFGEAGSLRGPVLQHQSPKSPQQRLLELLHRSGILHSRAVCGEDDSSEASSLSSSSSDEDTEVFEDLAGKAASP
T1 sequence (P18113 whole entry, looked up): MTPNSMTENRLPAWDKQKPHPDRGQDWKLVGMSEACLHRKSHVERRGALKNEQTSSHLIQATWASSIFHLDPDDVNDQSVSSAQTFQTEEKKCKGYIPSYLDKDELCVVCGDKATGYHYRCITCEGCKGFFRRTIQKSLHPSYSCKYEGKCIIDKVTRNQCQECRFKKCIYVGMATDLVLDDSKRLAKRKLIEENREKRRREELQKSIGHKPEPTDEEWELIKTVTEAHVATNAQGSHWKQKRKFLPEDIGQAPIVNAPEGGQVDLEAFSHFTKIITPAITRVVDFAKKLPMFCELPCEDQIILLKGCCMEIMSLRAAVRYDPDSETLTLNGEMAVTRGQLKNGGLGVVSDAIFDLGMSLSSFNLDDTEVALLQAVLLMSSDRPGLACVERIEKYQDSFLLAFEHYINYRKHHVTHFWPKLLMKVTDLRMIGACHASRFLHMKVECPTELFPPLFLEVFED
Outline: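 Agonist-mode confirmatory run: 15 concentrations (5 nM to 92 uM final) on GH3 rat pituitary cells, 24 h at 37C/5% CO2, T3 as positive control. Luminescence read with ONE-Glo after 30 min.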

[10] = target: THRA (gene 7067) (UniProt P10827); test: TOX21_TRA_COA_Agonist_Followup_ratio: Tox21 Thyroid Hormone Receptor alpha Agonism through Coactivator Recruitment Follow-Up Assay, Ratio (AID 2283948; active = hit-call score of the fitted dose curve at least 0.9, where 1 is the maximum; inactive = score below 0.9)
Chain of THRA (gene 7067) (P10827 whole entry, looked up, the tested form may be a part): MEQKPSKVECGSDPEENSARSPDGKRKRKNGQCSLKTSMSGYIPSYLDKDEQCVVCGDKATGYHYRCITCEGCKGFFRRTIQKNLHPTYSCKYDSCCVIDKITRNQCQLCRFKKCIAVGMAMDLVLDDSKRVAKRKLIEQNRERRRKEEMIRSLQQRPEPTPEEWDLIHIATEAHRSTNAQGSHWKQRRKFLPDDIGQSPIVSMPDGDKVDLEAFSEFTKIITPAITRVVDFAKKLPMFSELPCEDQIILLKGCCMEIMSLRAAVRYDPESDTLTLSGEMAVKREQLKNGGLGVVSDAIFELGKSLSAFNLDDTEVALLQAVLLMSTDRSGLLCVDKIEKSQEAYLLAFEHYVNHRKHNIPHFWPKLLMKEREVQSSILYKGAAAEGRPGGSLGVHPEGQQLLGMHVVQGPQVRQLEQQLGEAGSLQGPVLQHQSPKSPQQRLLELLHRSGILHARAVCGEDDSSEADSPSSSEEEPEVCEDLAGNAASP
Outline: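 Read-out is the 520/495 nm emission ratio (ex 340 nm), scaled between DMSO-only wells as 0% and T3 wells as 100%. It reflects fluorescein-SRC-2 peptide recruitment to GST-TRα LBD detected via terbium anti-GST antibody.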

[11] = target: THRB (gene 7068) (UniProt P10828); test: TOX21_TRB_BLA_Agonist_Followup_ratio: Tox21 Thyroid Hormone Receptor beta Agonism Beta-lactamase (BLA) Follow-Up Assay, Ratio (AID 2283954)
Chain of THRB (gene 7068) (P10828 whole entry, looked up, the tested form may be a part): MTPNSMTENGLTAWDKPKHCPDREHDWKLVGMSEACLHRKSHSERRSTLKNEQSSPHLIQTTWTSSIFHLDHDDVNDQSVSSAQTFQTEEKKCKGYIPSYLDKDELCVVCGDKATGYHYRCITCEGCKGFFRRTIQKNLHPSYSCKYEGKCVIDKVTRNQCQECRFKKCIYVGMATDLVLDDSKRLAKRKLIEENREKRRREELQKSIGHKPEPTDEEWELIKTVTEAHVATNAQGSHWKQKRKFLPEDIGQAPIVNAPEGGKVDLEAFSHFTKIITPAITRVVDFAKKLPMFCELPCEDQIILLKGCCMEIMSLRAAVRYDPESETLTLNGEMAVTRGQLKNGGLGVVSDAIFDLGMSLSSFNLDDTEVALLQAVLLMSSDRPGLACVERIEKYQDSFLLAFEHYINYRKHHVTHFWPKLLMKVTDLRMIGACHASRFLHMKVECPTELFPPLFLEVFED
Outline: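 Agonist mode: compounds (11-point, triplicate) incubated 18 h with HEK293T cells carrying GAL4-DBD/human TRβ-LBD and UAS-β-lactamase. Blue/green (460/530 nm) FRET ratio read after 2 h CCF4-AM loading; CellTiter-Glo viability run in the same plates.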

[12] = target: THRB (gene 7068) (UniProt P10828); test: TOX21_TRB_COA_Agonist_Followup_ratio: Tox21 Thyroid Hormone Receptor beta Agonism through Coactivator Recruitment Follow-Up Assay, Ratio (AID 2283963; active = hit-call score of the fitted dose curve at least 0.9, where 1 is the maximum; inactive = score below 0.9)
Outline: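 GST-TRb LBD 5.0 nM + 0.10% BSA + cpd; add fluorescein-SRC-2 200 nM / Tb anti-GST Ab 2 nM; TR-FRET ex 340, em 520:495; norm DMSO 0%, T3 100%.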

[13] = target: Retinoic acid receptor RXR-alpha (Homo sapiens) (UniProt P19793); test: TOX21_TR_RXR_BLA_Agonist_Followup_ratio: Tox21 Thyroid Hormone Receptor beta Retinoid X Receptor alpha (RXRa) Agonism Beta-lactamase (BLA) Follow-Up Assay, Ratio (AID 2283968)
Chain of Retinoic acid receptor RXR-alpha (Homo sapiens) (P19793 whole entry, looked up): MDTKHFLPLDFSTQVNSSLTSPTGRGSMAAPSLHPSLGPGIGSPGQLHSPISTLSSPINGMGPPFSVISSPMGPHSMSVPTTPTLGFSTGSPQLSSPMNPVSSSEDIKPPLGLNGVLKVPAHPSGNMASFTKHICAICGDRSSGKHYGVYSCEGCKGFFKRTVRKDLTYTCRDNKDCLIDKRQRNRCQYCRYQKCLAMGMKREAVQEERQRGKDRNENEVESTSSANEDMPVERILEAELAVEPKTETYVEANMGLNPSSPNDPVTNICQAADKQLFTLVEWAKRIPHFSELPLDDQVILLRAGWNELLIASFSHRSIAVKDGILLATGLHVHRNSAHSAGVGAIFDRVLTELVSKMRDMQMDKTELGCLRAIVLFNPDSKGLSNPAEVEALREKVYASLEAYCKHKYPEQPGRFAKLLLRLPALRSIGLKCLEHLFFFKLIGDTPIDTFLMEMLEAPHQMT
Outline: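 Cells were first allowed to attach for 5 h, after which compounds in DMSO were pinned at 11 concentrations and incubated 16 h at 37C. LiveBLAzer CCF4-AM substrate was then added for 2 h at room temperature before reading 460 and 530 nm fluorescence.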

[14] = TOX21_TR_RXR_BLA_Agonist_Followup_viability: Viability Assessment in the Tox21 Thyroid Hormone Receptor beta Retinoid X Receptor alpha (RXRa) Agonism Beta-lactamase (BLA) Follow-Up Assay (AID 2283970)
Outline: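 Viability counter-screen run alongside the RXRa bla follow-up: HEK293T reporter cells were treated for 16h at 37C in stripped-serum medium, then ATP was quantified by luciferase-coupled CellTiter-Glo. Decreased signal relative to DMSO marked cytotoxicity.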

[15] = target: T1, Thyroid hormone receptor alpha (Rattus norvegicus) + Thyroid hormone receptor beta (Rattus norvegicus); test: TOX21_TR_LUC_GH3_Antagonist_Followup: Tox21 GH3 Thyroid Hormone Receptor Antagonism Luciferase Follow-Up Assay (AID 2283942)
Outline: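 Loss of T3-driven (1.0 nM final) reporter activity in GH3 cells was read by ONE-Glo luminescence after 24 h incubation at 37C; 15-point compound series spanned 92 uM to 5nM final, 1,500 cells/well.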

[16] = target: THRA (gene 7067) (UniProt P10827); test: TOX21_TRA_COA_Antagonist_Followup_ratio: Tox21 Thyroid Hormone Receptor alpha Antagonism through Coactivator Recruitment Follow-Up Assay, Ratio (AID 2283953)
Outline: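 GST-TRα LBD 2.5 nM, BSA 0.10%, + cpd; then FITC-SRC-2 peptide 200 nM + Tb-anti-GST Ab 2 nM. TR-FRET ratio 520/495 nm. Norm: DMSO = 0%, T3 = 100%.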

[17] = target: THRB (gene 7068) (UniProt P10828); test: TOX21_TRB_COA_Antagonist_Followup_ratio: Tox21 Thyroid Hormone Receptor beta Antagonism through Coactivator Recruitment Follow-Up Assay, Ratio (AID 2283967)
Outline: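 Coactivator recruitment to the GST-tagged TRb ligand-binding domain (5.0 nM) was read as the 520/495 nm TR-FRET ratio, using 200 nM fluorescein SRC-2 peptide and 2 nM terbium anti-GST. Scaled between DMSO and T3 wells; loss of signal fitted.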

[18] = target: Retinoic acid receptor RXR-alpha (Homo sapiens) (UniProt P19793); test: TOX21_TR_RXR_BLA_Antagonist_Followup_ratio: Tox21 Thyroid Hormone Receptor beta Retinoid X Receptor alpha (RXRa) Antagonism Beta-lactamase (BLA) Follow-Up Assay, Ratio (AID 2283972)
Outline: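 RXRa-UAS-bla HEK293T cells in phenol red-free DMEM with 2% charcoal-stripped FBS; compounds at 11 concentrations in triplicate, 16 h at 37C. LiveBLAzer FRET-B/CCF4-AM substrate 2 h at room temperature; read as 460:530 nm ratio versus DMSO.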

[19] = TOX21_TR_RXR_BLA_Antagonist_Followup_viability: Viability Assessment in the Tox21 Thyroid Hormone Receptor beta Retinoid X Receptor alpha (RXRa) Antagonism Beta-lactamase (BLA) Follow-Up Assay (AID 2283979)
Outline: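 Follow-up compounds (11 concentrations, triplicate) were incubated 16 h at 37C/5% CO2 with HEK293T RXRa-bla cells seeded at 2,500/well in charcoal-stripped-serum medium. ATP content by CellTiter-Glo luminescence gave viability; curves fitted in both directions against DMSO.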

[20] = TOX21_TRB_BLA_Antagonist_Followup_viability: Viability Assessment in the Tox21 Thyroid Hormone Receptor beta Antagonism Beta-lactamase (BLA) Follow-Up Assay (AID 2283961)
Outline: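 HEK293T cells stably expressing GAL4-DBD/human TRβ-LBD with UAS-bla reporter, 3,000 cells/well in phenol red-free DMEM, 2% charcoal-stripped FBS. Compounds at 11 concentrations in triplicate, 18 h at 37C/5% CO2; viability by CellTiter-Glo luminescence after 30 min at room temperature.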

[21] = CCTE_Harrill_HTTr_Viability_MCF7: CCTE's 6-hour Cell Viability Assessment for the High-Throughput Transcriptomics (HTTr) Platform, in MCF-7 cells cultured in DMEM + 10% fetal bovine serum, Harrill Lab (AID 2284010; active = hit-call score of the fitted dose curve at least 0.9, where 1 is the maximum; inactive = score below 0.9)
Outline: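 Read-out is propidium iodide gain of signal by high-content imaging, reflecting membrane integrity loss. Measurements are taken 6 h after dosing, eight concentrations per chemical, with DMSO serving as baseline for bidirectional curve fitting.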

[22] = CCTE_Harrill_HTTr_Apoptosis_MCF7: CCTE's 6-hour Apoptosis Assessment for the High-Throughput Transcriptomics (HTTr) Platform, in MCF-7 cells cultured in DMEM + 10% fetal bovine serum, Harrill Lab (AID 2284011; active = hit-call score of the fitted dose curve at least 0.9, where 1 is the maximum; inactive = score below 0.9)
Outline: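 MCF-7 cells in DMEM + 10% fetal bovine serum were exposed to chemicals for 6 hours over an eight-point dilution series. Caspase-3/7 activation was imaged by high content imaging with CellEvent Caspase 3/7 Green; bidirectional fitting used DMSO as baseline.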

Measured: AC50

CCCC(=O)OCOC(=O)C1=C(C)NC(C)=C(C(=O)OC)C1c1cccc(Cl)c1Cl (centres undefined)
inactive: [1] | [2] | [3] | [4] | [5] | [6]

Clc1ccc2c(c1)Nc1ccccc1S2
inactive: [1] | [3] | [4] | [5]
active: [2] 19.4 µM | [6] 28.9 µM

COC(=O)[C@@H]1CC2=CC(=O)CC[C@]2(C)[C@@]23O[C@@H]2C[C@@]2(C)[C@@H](CC[C@@]24CCC(=O)O4)[C@H]13
inactive: [1] | [3] | [4] | [5] | [6] | [7] | [8]

C[C@]12CCC(=O)C=C1CC[C@H]1[C@@H]3CC[C@](O)(C(=O)CO)[C@@]3(C)C[C@H](O)[C@@]12F
inactive: [2] | [3] | [4] | [6] | [8]

Nc1ncn([C@H]2C[C@H](O)[C@@H](CO)O2)c(=O)n1
inactive: [9] | [10] | [11] | [12] | [13] | [14]

CC(=O)O[C@@]12CO[C@@H]1C[C@H](O)[C@@]1(C)C(=O)[C@H](O)C3=C(C)[C@@H](OC(=O)[C@H](O)[C@@H](NC(=O)OC(C)(C)C)c4ccccc4)C[C@@](O)([C@@H](OC(=O)c4ccccc4)[C@H]21)C3(C)C
inactive: [15] | [16] | [17] | [18] | [19]

CC(=O)OCC(=O)[C@@]1(O)CC[C@H]2[C@@H]3CCC4=CC(=O)CC[C@]4(C)[C@H]3C(=O)C[C@@]21C
inactive: [1] | [2] | [3] | [4] | [5] | [6] | [7] | [8]

C[C@@H]1C[C@H]2[C@@H]3CCC4=CC(=O)C=C[C@]4(C)[C@@]3(F)[C@@H](O)C[C@]2(C)[C@@]1(O)C(=O)COC(=O)c1ccncc1
active: [1] 26.1 µM | [5] 0.51 µM
inactive: [2] | [3] | [4] | [7] | [8]

O=c1[nH]c(=O)n([C@H]2C[C@H](O)[C@@H](CO)O2)cc1C(F)(F)F
inactive: [15] | [20] | [19]

O=C1c2ccccc2-c2n[nH]c3cccc1c23
inactive: [15] | [16] | [20] | [18] | [19]

CCCCCCCCCCCC[N+](C)(C)[O-]
inactive: [21] | [22]

C[C@]12CCC(=O)C=C1CC[C@@H]1[C@@H]2[C@@H](O)C[C@@]2(C)[C@H]1CC[C@]2(O)C(=O)CO
active: [5] 1.3 µM
inactive: [1] | [2] | [3]
